# Measurements: PubChem BioAssay
# Values without a mark were called inactive. This is one part of the list. Calls of active or inactive are those of the source. Unless noted, no stated cut-off is given here; in the data, active means inhibition above about 25%; inactive means the rest.
# Tests used:
# [1] = target: Peroxisome proliferator-activated receptor gamma (Homo sapiens) (UniProt P37231); test: retested PPARg-SRC-2 recruitment enhancers – biochemical, HTS, confirmation (AID 1297; in the data active means activation above about 22%;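 further: 0% = vehicle alone and 100% = reference agonist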); conditions: biochemical SRC-2 recruitment by PPARgamma; at 8 µM; hits give high values
# Peroxisome proliferator-activated receptor gamma (Homo sapiens), sequence (P37231 whole entry, looked up): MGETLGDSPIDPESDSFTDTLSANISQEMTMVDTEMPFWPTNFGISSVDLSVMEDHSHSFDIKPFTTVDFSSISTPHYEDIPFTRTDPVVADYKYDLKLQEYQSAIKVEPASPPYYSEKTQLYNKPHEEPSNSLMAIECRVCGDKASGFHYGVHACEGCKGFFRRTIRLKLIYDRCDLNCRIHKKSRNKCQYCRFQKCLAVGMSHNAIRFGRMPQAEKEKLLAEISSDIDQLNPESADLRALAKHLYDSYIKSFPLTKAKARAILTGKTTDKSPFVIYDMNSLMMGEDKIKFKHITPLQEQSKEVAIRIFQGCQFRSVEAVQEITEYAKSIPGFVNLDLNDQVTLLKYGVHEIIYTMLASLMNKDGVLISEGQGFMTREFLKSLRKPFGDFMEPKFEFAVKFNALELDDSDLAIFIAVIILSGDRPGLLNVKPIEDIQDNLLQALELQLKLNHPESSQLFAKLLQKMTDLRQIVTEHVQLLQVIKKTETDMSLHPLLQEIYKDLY
# [2] = target: Peroxisome proliferator-activated receptor gamma (Homo sapiens) (UniProt P37231); test: retest of SRC-1 recruitment enhancers for PPARgamma – biochemical, confirmation (AID 1300; in the data active means activation above about 20%;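 further: 0% = vehicle wells and 100% = reference agonist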); conditions: PPARgamma–SRC-1 coactivator recruitment biochemical assay; at 8 µM; hits give high values
# [3] = target: Peroxisome proliferator-activated receptor gamma (Homo sapiens) + Nuclear receptor coactivator 3 (Homo sapiens) (UniProt P37231+Q9Y6Q9); test: agonists promoting SRC-3 binding to PPARgamma – biochemical, confirmation (AID 1301; in the data active means activation above about 24%;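 further: 0% = vehicle wells and 100% = reference agonist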); conditions: biochemical PPARgamma-SRC-3 coactivator recruitment, agonist mode; at 8 µM; hits give high values
# Peroxisome proliferator-activated receptor gamma (Homo sapiens) + Nuclear receptor coactivator 3 (Homo sapiens), sequence (P37231 whole entry, looked up): as above
# Peroxisome proliferator-activated receptor gamma (Homo sapiens) + Nuclear receptor coactivator 3 (Homo sapiens), sequence (Q9Y6Q9 whole entry, looked up): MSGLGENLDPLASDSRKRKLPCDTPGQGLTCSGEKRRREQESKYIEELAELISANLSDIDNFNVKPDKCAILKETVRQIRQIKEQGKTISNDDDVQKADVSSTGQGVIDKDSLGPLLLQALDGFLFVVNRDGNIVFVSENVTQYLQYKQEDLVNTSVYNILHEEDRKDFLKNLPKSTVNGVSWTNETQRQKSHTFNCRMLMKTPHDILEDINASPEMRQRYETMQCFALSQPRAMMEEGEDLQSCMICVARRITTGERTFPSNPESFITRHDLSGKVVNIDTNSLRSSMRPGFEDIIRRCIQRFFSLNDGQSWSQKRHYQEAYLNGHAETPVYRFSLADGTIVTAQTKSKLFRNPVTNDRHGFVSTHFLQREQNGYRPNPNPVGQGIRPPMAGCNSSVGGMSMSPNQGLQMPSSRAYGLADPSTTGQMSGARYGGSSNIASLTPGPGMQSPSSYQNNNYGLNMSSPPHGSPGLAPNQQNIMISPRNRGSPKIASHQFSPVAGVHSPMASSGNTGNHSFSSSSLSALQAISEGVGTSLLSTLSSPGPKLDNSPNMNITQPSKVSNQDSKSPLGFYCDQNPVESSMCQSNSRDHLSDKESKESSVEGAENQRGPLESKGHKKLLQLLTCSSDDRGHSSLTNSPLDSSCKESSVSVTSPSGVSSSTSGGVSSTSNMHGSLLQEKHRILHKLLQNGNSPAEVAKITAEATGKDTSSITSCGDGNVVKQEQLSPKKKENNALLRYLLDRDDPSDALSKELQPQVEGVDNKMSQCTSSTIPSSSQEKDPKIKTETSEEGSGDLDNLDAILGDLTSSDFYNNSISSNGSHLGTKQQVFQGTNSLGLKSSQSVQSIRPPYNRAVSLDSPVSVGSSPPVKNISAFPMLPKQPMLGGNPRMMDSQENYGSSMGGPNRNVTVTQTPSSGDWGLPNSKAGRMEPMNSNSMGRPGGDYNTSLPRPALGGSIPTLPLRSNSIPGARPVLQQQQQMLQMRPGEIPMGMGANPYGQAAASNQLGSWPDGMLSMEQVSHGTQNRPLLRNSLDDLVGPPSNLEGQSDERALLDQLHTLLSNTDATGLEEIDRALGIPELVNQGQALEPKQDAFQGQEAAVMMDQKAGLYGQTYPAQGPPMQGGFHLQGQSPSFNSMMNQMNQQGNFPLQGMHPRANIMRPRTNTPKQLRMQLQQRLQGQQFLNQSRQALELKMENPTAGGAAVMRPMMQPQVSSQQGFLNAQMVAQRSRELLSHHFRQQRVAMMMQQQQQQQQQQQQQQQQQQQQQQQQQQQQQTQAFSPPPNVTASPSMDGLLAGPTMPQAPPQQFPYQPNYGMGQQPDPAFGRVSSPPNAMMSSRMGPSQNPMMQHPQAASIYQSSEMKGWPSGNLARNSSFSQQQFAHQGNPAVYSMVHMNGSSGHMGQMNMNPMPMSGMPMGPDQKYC
# [4] = target: Sphingosine 1-phosphate receptor 4 (Homo sapiens) (UniProt O95977); test: blockers of human S1P4 signalling – cell-based, confirmation (AID 1524; in the data active means inhibition above about 30%); conditions: S1P4-expressing cell line, antagonist mode, reporter read-out; at 4.98 µM; hits give high values
# Sphingosine 1-phosphate receptor 4 (Homo sapiens), sequence (O95977 whole entry, looked up): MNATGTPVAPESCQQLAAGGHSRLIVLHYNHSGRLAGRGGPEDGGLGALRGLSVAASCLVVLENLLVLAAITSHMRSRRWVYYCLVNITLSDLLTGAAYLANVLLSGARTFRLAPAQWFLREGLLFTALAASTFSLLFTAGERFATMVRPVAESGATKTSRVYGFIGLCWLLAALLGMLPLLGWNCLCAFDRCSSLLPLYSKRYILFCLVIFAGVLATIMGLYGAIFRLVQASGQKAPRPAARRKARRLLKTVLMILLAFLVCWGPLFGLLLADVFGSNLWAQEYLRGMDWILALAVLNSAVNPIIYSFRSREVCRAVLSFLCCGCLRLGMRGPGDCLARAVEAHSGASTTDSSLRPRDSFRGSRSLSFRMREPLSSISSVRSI
# [5] = target: Sphingosine 1-phosphate receptor 1 (Homo sapiens) (UniProt P21453); test: blockade of human S1P1 receptor – cell-based, counter-screen for S1P4 antagonist project (AID 1564; in the data active means inhibition above about 40%;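 further: receptor stimulated with S1P near its EC80; 0% = agonist stimulated wells and 100% = vehicle only wells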); conditions: cell-based S1P1 antagonist counterscreen, at 4.98 µM, hits give high values
# [6] = target: Galanin receptor type 2 (Homo sapiens) (UniProt O43603); test: blockers of human galanin receptor 2 – cell-based, confirmation (AID 866; in the data active means inhibition above about 27%;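 further: cells stimulated with galanin at about its EC80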); conditions: GALR2-expressing cells, antagonist mode, at 4 µM, hits give high values
# Galanin receptor type 2 (Homo sapiens), sequence (O43603 whole entry, looked up): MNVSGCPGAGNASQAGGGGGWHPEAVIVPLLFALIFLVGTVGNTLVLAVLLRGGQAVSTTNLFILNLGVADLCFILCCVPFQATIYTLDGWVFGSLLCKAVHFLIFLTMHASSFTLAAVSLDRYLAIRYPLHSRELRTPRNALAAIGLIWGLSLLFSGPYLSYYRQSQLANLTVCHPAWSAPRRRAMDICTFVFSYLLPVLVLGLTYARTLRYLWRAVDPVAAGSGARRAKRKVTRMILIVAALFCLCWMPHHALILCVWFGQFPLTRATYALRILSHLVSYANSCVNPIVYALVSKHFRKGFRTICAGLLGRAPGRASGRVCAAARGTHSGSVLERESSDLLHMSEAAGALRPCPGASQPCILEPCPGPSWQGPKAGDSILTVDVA
# [7] = nonspecific BLA reporter inhibition – CHO NFAT-bla cells, FRET readout, counter-screen for GALR2 antagonist project, confirmation (AID 867;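 active means inhibition above the mean inhibition across tested compounds plus 3 SD, cut at about 27% in these data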;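 further: 0% = 500 nM thapsigargin stimulated wells and 100% = unstimulated BSA only wells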); conditions: beta-lactamase FRET, thapsigargin-stimulated, at 4.2 µM, hits give high values
# [8] = target: Bcl-2-like protein 1 (Homo sapiens) (UniProt Q07817); test: Bcl-xL BH3-peptide displacement, hit confirmation – biochemical, fluorescence polarization, counter-screen for MCL1 inhibitor project (AID 2166;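 active means inhibition above a cutoff equal to the mean inhibition of all tested compounds plus 3 SD, cut at about 30% in these data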); conditions: GST-Bcl-xL / FITC-Bim BH3 peptide FP binding; at 10.9 µM; hits give high values
# Bcl-2-like protein 1 (Homo sapiens), sequence (Q07817 whole entry, looked up): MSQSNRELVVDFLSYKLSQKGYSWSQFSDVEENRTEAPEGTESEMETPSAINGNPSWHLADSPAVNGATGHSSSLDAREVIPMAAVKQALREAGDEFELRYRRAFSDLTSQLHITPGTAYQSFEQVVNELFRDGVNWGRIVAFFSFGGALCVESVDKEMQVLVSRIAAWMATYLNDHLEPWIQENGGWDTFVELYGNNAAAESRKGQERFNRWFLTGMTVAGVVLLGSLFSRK
# [9] = target: Induced myeloid leukemia cell differentiation protein Mcl-1 (Homo sapiens) (UniProt Q07820); test: MCL1-BIM peptide interaction disruptors – biochemical, fluorescence polarization, triplicate, confirmation (AID 2168;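 active means inhibition above the average of all tested compounds plus 3 SD, cut at about 40% in these data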;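 further: 0% = DMSO wells and 100% = unlabeled Bim-BH3 control peptide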); conditions: GST-MCL1 / FITC-Bim-BH3 fluorescence polarization; at 10.9 µM; hits give high values
# Induced myeloid leukemia cell differentiation protein Mcl-1 (Homo sapiens), sequence (Q07820 whole entry, looked up): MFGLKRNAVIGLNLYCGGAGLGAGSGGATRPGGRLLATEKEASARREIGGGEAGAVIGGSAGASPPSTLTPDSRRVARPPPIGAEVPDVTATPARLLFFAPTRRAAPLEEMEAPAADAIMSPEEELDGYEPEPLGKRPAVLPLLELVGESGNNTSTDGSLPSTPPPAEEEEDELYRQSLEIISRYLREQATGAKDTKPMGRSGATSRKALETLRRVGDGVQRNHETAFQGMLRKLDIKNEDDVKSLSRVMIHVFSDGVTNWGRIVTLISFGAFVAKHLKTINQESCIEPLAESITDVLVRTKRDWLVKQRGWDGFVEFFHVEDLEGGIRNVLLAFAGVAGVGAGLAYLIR
# [10] = target: Protein phosphatase methylesterase 1 (Homo sapiens) (UniProt Q9Y570); test: human PME-1 methylesterase inhibition confirmation – biochemical, fluorescence polarization, FP-Rh probe, triplicate (AID 2171;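 active means inhibition above the hit cutoff set in the earlier primary screen, cut at about 27% in these data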;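 further: 0% = enzyme with DMSO and 100% = wells lacking PME-1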); conditions: recombinant PME-1, FP-Rh probe fluorescence polarization; at 5.9 µM; hits give high values
# Protein phosphatase methylesterase 1 (Homo sapiens), sequence (Q9Y570 whole entry, looked up): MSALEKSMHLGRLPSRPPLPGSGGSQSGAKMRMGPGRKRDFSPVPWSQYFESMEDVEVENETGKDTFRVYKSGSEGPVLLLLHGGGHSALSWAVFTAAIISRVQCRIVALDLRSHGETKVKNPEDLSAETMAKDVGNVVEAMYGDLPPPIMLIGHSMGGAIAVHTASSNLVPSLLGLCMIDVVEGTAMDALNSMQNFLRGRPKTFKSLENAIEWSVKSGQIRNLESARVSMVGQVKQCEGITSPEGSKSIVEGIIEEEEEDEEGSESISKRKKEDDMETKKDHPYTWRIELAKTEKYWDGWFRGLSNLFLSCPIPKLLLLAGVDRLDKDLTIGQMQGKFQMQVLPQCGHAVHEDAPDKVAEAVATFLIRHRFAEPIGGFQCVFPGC
# [11] = reduced OD of T4-infected AddAB+ E. coli – absorbance, E. coli V3065, T4 phage, triplicate, AddAB inhibitor project, confirmation (AID 488942;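 active means mean inhibition above a set limit taken from the earlier primary screen, cut at about 13% in these data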;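 further: higher means less bacterial growth since AddAB block lets phage replicate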); conditions: E. coli V3065 expressing H. pylori AddAB, at 11.9 µM, hits give high values, T4 phage with gene 2 nonsense mutations
# [12] = reduced OD of phage-infected RecBCD+ V66 E. coli – absorbance, mutant T4 phage, counter-screen for AddAB inhibitor project (AID 488955;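 active means mean inhibition above the mean of solvent-only control wells plus 3 SD, cut at about 4% in these data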;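 further: optical density read after an 18 h incubation at 37 °C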); conditions: OD growth, at 11.9 µM, hits give high values
# [13] = bacterial growth inhibitors – absorbance, counter-screen for AddAB inhibitor project, confirmation (AID 488956); conditions: bacterial viability, absorbance (AddAB counterscreen); at 11.9 µM; hits give high values
# [14] = reduced OD of V66 E. coli with T4 gene 2 phage – absorbance, RecBCD inhibitor project, confirmation (AID 651982;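 active means mean inhibition over triplicates exceeding the hit threshold derived in the original primary screen, cut at about 11% in these data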); conditions: E. coli V66 + T4 2- phage, growth OD; at 11.9 µM; hits give high values
# [15] = bacterial growth inhibition – absorbance, high throughput, counter-screen for RecBCD inhibitor project (AID 651983; in the data active means inhibition above about 20%;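 further: E. coli strain V66 grown with compound alone and no phage infection; 0% = bacteria with DMSO vehicle only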); conditions: E. coli viability, absorbance (OD) growth; at 11.9 µM; hits give high values
# [16] = reduced optical density, T4-challenged addAB+ bacteria – absorbance, E. coli V3065, T4 phage, counter-screen for RecBCD inhibitor project, confirmation (AID 651984;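 active means mean inhibition above the solvent-only control wells' mean plus 3 SD, cut at about 22% in these data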;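 further: higher means less bacterial growth from phage killing when AddAB is blocked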); conditions: E. coli expressing H. pylori AddAB + T4 phage, OD growth; at 11.9 µM; hits give high values; gene 2 mutant T4, recBCD-deleted host
# [17] = suppression of KLF5 promoter-driven luciferase – DLD-1 cells, luminescence, confirmation (AID 1834;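 active means inhibition above a set limit taken from the earlier primary screen, cut at about 63% in these data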;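 further: 0% = DMSO wells and 100% = LY294002 at 200 µM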); conditions: DLD-1 KLF5 promoter firefly luciferase reporter, at 4 µM, hits give high values
# [18] = IEC-6 intestinal cell killing – luminescence, triplicate, cytotoxicity control for KLF5 inhibitor project (AID 1905; in the data active means inhibition above about 23%;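 further: cells exposed to compounds for 48 hours before viability read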); conditions: IEC-6 rat intestinal cells, viability luminescence; at 4 µM; hits give high values
# [19] = target: Oxysterols receptor LXR-beta (Homo sapiens) (UniProt P55055); test: nonspecific reporter activation via LXR – cell-based, luminescence, HEK293, H. contortus campaign, counter-screen for hcDAF-12 agonist project, confirmation (AID 743027;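 active means mean percent activation of the reporter above a cutoff set as the average over tested compounds plus their standard deviation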); conditions: HEK293 Gal4-LXR tk-luc reporter, 24 h, at 6.8 µM, hits give high values, normalized: DMSO 0%, positive control 100%
# Oxysterols receptor LXR-beta (Homo sapiens), sequence (P55055 whole entry, looked up, the tested form may be a part): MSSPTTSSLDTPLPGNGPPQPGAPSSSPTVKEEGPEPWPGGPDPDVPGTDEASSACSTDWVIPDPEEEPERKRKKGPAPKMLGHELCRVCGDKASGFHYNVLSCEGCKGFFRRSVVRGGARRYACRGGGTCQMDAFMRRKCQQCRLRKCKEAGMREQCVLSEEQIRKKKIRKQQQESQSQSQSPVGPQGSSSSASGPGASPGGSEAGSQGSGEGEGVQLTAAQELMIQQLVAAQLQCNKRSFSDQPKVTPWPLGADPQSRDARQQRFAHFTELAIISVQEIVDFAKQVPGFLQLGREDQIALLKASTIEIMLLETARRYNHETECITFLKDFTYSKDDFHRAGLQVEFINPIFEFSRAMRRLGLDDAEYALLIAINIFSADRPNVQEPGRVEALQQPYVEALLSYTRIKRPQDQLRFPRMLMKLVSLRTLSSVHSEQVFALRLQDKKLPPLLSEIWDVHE
# [20] = test system: Nuclear hormone receptor DAF-12 (Haemonchus contortus); test: hcDAF-12 luciferase reporter activation, retest – cell-based, luminescence, HEK293, lit1-tk-luc, triplicate, confirmation (AID 743032;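 active means mean activation across triplicate tests above the threshold derived from the earlier primary screen, cut at about 5.5% in these data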;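 further: 0% = DMSO only wells and 100% = 3 µM Δ7-dafachronic acid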); conditions: HEK293 hcDAF-12 lit1-tk-luc reporter, at 6.8 µM, hits give high values, % of Δ7-dafachronic acid response
# [21] = test system: Fam108b (Abhd17b) serine hydrolase [Mus musculus]; test: inhibition of Fam108b (Abhd17b) hydrolase – biochemical, fluorescence polarization, triplicate, counter-screen for RBBP9 inhibitor project, confirmation (AID 1978;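 active means inhibition above a limit from the primary screen, the mean over all compounds plus 3 SD, cut at about 19% in these data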;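 further: 0% = median of active Fam108b wells and 100% = catalytically dead S170A mutant; inhibitors free the probe so polarization falls as inhibition rises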); conditions: recombinant Fam108b, FP-Rh probe fluorescence polarization; at 9.51 µM; hits give high values
# [22] = target: Platelet-activating factor acetylhydrolase IB subunit alpha1 (Homo sapiens) (UniProt Q15102); test: inhibition of PAF acetylhydrolase 1B subunit 3 – biochemical, fluorescence polarization, human, confirmation (AID 493032;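 active means average inhibition over triplicate runs above the hit cutoff set in the earlier primary screen, cut at about 25% in these data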;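 further: 0% = enzyme with DMSO and 100% = wells lacking PAFAH1B3 protein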); conditions: recombinant PAFAH1B3, FP-Rh activity-based probe, at 3.39 µM, hits give high values
# Platelet-activating factor acetylhydrolase IB subunit alpha1 (Homo sapiens), sequence (Q15102 whole entry, looked up): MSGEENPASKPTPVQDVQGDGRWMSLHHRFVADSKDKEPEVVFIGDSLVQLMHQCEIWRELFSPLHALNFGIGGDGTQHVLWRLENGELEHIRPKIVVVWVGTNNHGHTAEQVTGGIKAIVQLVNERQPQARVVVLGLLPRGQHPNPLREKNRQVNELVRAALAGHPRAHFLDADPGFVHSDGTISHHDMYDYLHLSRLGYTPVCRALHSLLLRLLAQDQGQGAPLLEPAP
# [23] = target: Serine protease HTRA1 (Homo sapiens) (UniProt Q92743); test: confirming inhibition of human HTRA1 – biochemical, fluorescence polarization, confirmation (AID 540248;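 active means mean inhibition over three repeats above a set limit taken from the earlier primary screen, cut at about 37% in these data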;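 further: 0% = HTRA1 with DMSO and 100% = wells lacking HTRA1; inhibitors block probe binding so polarization drops and inhibition rises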); conditions: recombinant HTRA1, FP-rhodamine activity-based probe, at 5.96 µM, hits give high values
compound,measurement,setting,value
Fc1ccc(COc2cccc(-c3n[nH]c(=S)o3)c2)cc1,activation,[1],51.6% (active)
same,activation,[2],39.9% (active)
same,activation,[3],34% (active)
NC(=O)CSc1oc(-c2cccs2)nc1S(=O)(=O)c1ccccc1,activation,[1],40.9% (active)
same,activation,[2],34.8% (active)
same,activation,[3],26.5% (active)
CCOC(=O)/C=C/C(=O)OCC(=O)NC(c1ccccc1)c1ccccc1,inhibition,[4],63% (active)
same,inhibition,[5],23.2%
O=C(Nc1ccccc1)c1nnsc1S(=O)(=O)c1ccc(Cl)cc1,inhibition,[6],45.8% (active)
same,inhibition,[7],66.7% (active)
Cc1ccc(/C=N/NC(=O)COc2ccccc2-c2ccccc2)cc1,inhibition,[8],-0.45%
same,inhibition,[9],-3.63%
COc1ccc(C(=O)Nc2ccccc2C(=O)N/N=C/c2ccc(O)c(OC)c2)cc1,inhibition,[10],28.2% (active)
COc1cccc(/C=N/Nc2ncc(C(F)(F)F)cc2Cl)c1O,inhibition,[11],12.9% (active)
same,inhibition,[12],16.2% (active)
same,inhibition,[13],16.3%
same,inhibition,[14],7.89%
same,inhibition,[15],9.3%
same,inhibition,[16],12.8%
Cc1cccc(NC(=O)c2ccc([N+](=O)[O-])o2)c1,inhibition,[11],98% (active)
same,inhibition,[12],11.9% (active)
same,inhibition,[13],34.5% (active)
same,inhibition,[14],7.5%
same,inhibition,[15],8.19%
same,inhibition,[16],66.8% (active)
Nc1ccc2nn(-c3ccc(Cl)cc3)nc2c1,inhibition,[17],-145%
same,inhibition,[18],4.57%
same,activation,[19],1.78%
same,activation,[20],9.23% (active)
Cc1cccc(-c2nc(Nc3ccc(O)cc3)c3ccccc3n2)c1,inhibition,[21],17.7%
same,inhibition,[10],-0.9%
O=C(N/N=C/c1sc(N2CCCCC2)nc1-c1cccs1)c1cccnc1,inhibition,[21],9.2%
same,inhibition,[22],12.7%
same,inhibition,[23],58.4% (active)
